The campaign covered roughly 5,500 compounds. About 2,000 (36%) were called active. Inconclusive results (about 18%) are left out. Cut-off read from the data, not from the text of the source: active = normalized growth mostly below about 0.91 (no sharp cut-off); inconclusive = no clear call, values can overlap the other calls; inactive = mostly above about 0.92. Some of the results follow.
Test: chemical genetic growth profiling, strain panel (AID 1159580);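 note: tested at 20 µM; growth read once vehicle control cultures reached saturation at 30 °C; 1 = growth at the plate median or of vehicle wells; lower values mean less growth of the strain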
Settings: growth OD

Measured: normalized growth

C=CCSCC1Nc2cc(Cl)c(S(N)(=O)=O)cc2S(=O)(=O)N1 (configuration not stated)
inactive: S. cerevisiae deletion strains, locus YJR075W, strain HOC1, stronger effect = lower value 1.01 | S. cerevisiae deletion strains, locus YKL009W, strain mrt4, stronger effect = lower value 1.02 | S. cerevisiae deletion strains, locus YKL068W, stronger effect = lower value 1.02 | S. cerevisiae deletion strains, locus YKL085W, strain MDH1 (second series), stronger effect = lower value 1 | S. cerevisiae deletion strains, locus YKL085W, strain MDH1, stronger effect = lower value 1 | S. cerevisiae deletion strains, locus YKL160W, strain elf1, stronger effect = lower value 0.994 | S. cerevisiae deletion strains, locus YKL190W, strain CNB1, stronger effect = lower value 1.01 | S. cerevisiae deletion strains, locus YKR001C, strain vps1, stronger effect = lower value 1.02 | S. cerevisiae deletion strains, locus YKR026C, strain gcn3, stronger effect = lower value 1 | S. cerevisiae deletion strains, locus YKR091W, strain srl3, stronger effect = lower value 1 | S. cerevisiae deletion strains, locus YLL001W, strain dnm1, stronger effect = lower value 0.997 | S. cerevisiae deletion strains, locus YLL026W, stronger effect = lower value 0.998 | S. cerevisiae deletion strains, locus YLL041C, strain sdh2, stronger effect = lower value 1 | S. cerevisiae deletion strains, locus YLR027C, strain aat2, stronger effect = lower value 0.996 | S. cerevisiae deletion strains, locus YLR039C, strain RIC1, stronger effect = lower value 1.02 | S. cerevisiae deletion strains, locus YLR058C, strain SHM2, stronger effect = lower value 1.01 | S. cerevisiae deletion strains, locus YLR102C, strain apc9, stronger effect = lower value 1.04 | S. cerevisiae deletion strains, locus YLR113W, strain HOG1, stronger effect = lower value 1.06 | S. cerevisiae deletion strains, locus YLR221C, strain rsa3, stronger effect = lower value 0.988 | S. cerevisiae deletion strains, locus YLR258W, strain gsy2, stronger effect = lower value 0.998 | S. cerevisiae deletion strains, locus YLR262C, strain YPT6 (second series), stronger effect = lower value 0.989 | S. cerevisiae deletion strains, locus YLR262C, strain YPT6, stronger effect = lower value 1.04 | S. cerevisiae deletion strains, locus YLR268W, strain sec22, stronger effect = lower value 1.02 | S. cerevisiae deletion strains, locus YLR320W, strain mms22, stronger effect = lower value 0.985 | S. cerevisiae deletion strains, locus YLR330W, strain CHS5, stronger effect = lower value 1.01 | S. cerevisiae deletion strains, locus YLR342W, strain FKS1 (second series), stronger effect = lower value 0.996 | S. cerevisiae deletion strains, locus YLR342W, strain FKS1, stronger effect = lower value 1.01 | S. cerevisiae deletion strains, locus YLR357W, strain rsc2, stronger effect = lower value 0.991 | S. cerevisiae deletion strains, locus YLR370C, strain arc18, stronger effect = lower value 1 | S. cerevisiae deletion strains, locus YLR371W, strain rom2, stronger effect = lower value 1.02 | S. cerevisiae deletion strains, locus YLR384C, strain iki3, stronger effect = lower value 1 | S. cerevisiae deletion strains, locus YLR418C, strain cdc73, stronger effect = lower value 1.04 | S. cerevisiae deletion strains, locus YML016C, strain PPZ1, stronger effect = lower value 1.01 | S. cerevisiae deletion strains, locus YML032C, strain rad52, stronger effect = lower value 1.03 | S. cerevisiae deletion strains, locus YML120C, strain ndi1, stronger effect = lower value 1 | S. cerevisiae deletion strains, locus YML124C, strain tub3, stronger effect = lower value 1.02 | S. cerevisiae deletion strains, locus YMR058W, strain fet3, stronger effect = lower value 0.998 | S. cerevisiae deletion strains, locus YMR078C, strain ctf18, stronger effect = lower value 1.03 | S. cerevisiae deletion strains, locus YMR125W, strain sto1, stronger effect = lower value 0.998 | S. cerevisiae deletion strains, locus YMR129W, stronger effect = lower value 1 | S. cerevisiae deletion strains, locus YMR205C, strain PFK2, stronger effect = lower value 0.995 | S. cerevisiae deletion strains, locus YMR223W, strain ubp8, stronger effect = lower value 1.02 | S. cerevisiae deletion strains, locus YMR231W, strain pep5, stronger effect = lower value 1 | S. cerevisiae deletion strains, locus YMR263W, strain SAP30, stronger effect = lower value 1.02 | S. cerevisiae deletion strains, locus YMR307W, strain GAS1, stronger effect = lower value 1.1 | S. cerevisiae deletion strains, locus YNL067W, strain RPL9B, stronger effect = lower value 1.01 | S. cerevisiae deletion strains, locus YNL071W, strain lat1, stronger effect = lower value 0.999 | S. cerevisiae deletion strains, locus YNL128W, strain TEP1, stronger effect = lower value 1.01 | S. cerevisiae deletion strains, locus YNL153C, strain GIM3, stronger effect = lower value 1.01 | S. cerevisiae deletion strains, locus YNL183C, strain NPR1, stronger effect = lower value 0.977 | S. cerevisiae deletion strains, locus YNL209W, strain ssb2, stronger effect = lower value 0.999 | S. cerevisiae deletion strains, locus YNL233W, strain BNI4, stronger effect = lower value 0.998 | S. cerevisiae deletion strains, locus YNL248C, strain rpa49, stronger effect = lower value 0.989 | S. cerevisiae deletion strains, locus YNL250W, strain rad50, stronger effect = lower value 1.03 | S. cerevisiae deletion strains, locus YNL271C, strain bni1, stronger effect = lower value 1.03 | S. cerevisiae deletion strains, locus YNL298W, strain CLA4, stronger effect = lower value 1.04 | S. cerevisiae deletion strains, locus YNL307C, strain MCK1, stronger effect = lower value 1.01 | S. cerevisiae deletion strains, locus YNL322C, strain KRE1 (second series), stronger effect = lower value 0.995 | S. cerevisiae deletion strains, locus YNL322C, strain KRE1, stronger effect = lower value 1.01 | S. cerevisiae deletion strains, locus YNR049C, strain mso1, stronger effect = lower value 0.998 | S. cerevisiae deletion strains, locus YNR052C, strain pop2, stronger effect = lower value 1.03 | S. cerevisiae deletion strains, locus YOL006C, strain TOP1, stronger effect = lower value 1.03 | S. cerevisiae deletion strains, locus YOL012C, strain htz1 1.06 | S. cerevisiae deletion strains, locus YOL147C, strain pex11, stronger effect = lower value 1.02 | S. cerevisiae deletion strains, locus YOR001W, strain rrp6, stronger effect = lower value 0.977 | S. cerevisiae deletion strains, locus YOR061W, strain CKA2, stronger effect = lower value 1.01 | S. cerevisiae deletion strains, locus YOR069W, strain VPS5, stronger effect = lower value 1.01 | S. cerevisiae deletion strains, locus YOR070C, strain gyp1, stronger effect = lower value 1 | S. cerevisiae deletion strains, locus YOR080W, strain dia2, stronger effect = lower value 1 | S. cerevisiae deletion strains, locus YOR083W, strain WHI5, stronger effect = lower value 0.999 | S. cerevisiae deletion strains, locus YOR106W, strain vam3, stronger effect = lower value 0.985 | S. cerevisiae deletion strains, locus YOR136W, strain idh2, stronger effect = lower value 1.03 | S. cerevisiae deletion strains, locus YOR144C, strain elg1, stronger effect = lower value 1.02 | S. cerevisiae deletion strains, locus YOR184W, strain ser1, stronger effect = lower value 1.03 | S. cerevisiae deletion strains, locus YOR231W, strain MKK1, stronger effect = lower value 1.03 | S. cerevisiae deletion strains, locus YOR265W, strain rbl2, stronger effect = lower value 1.03 | S. cerevisiae deletion strains, locus YOR270C, strain vph1, stronger effect = lower value 0.974 | S. cerevisiae deletion strains, locus YOR290C, strain snf2, stronger effect = lower value 0.987 | S. cerevisiae deletion strains, locus YOR316C, strain cot1, stronger effect = lower value 1.03 | S. cerevisiae deletion strains, locus YPL051W, strain arl3, stronger effect = lower value 1 | S. cerevisiae deletion strains, locus YPL055C, strain LGE1, stronger effect = lower value 1.02 | S. cerevisiae deletion strains, locus YPL078C, strain atp4, stronger effect = lower value 0.989 | S. cerevisiae deletion strains, locus YPL106C, strain sse1, stronger effect = lower value 1.04 | S. cerevisiae deletion strains, locus YPL240C, strain hsp82, stronger effect = lower value 1.01 | S. cerevisiae deletion strains, locus YPL241C, strain CIN2, stronger effect = lower value 1.01 | S. cerevisiae deletion strains, locus YPL256C, strain CLN2, stronger effect = lower value 1.07 | S. cerevisiae deletion strains, locus YPR119W, strain clb2, stronger effect = lower value 1.02 | S. cerevisiae deletion strains, locus YPR141C, strain kar3, stronger effect = lower value 1.03 | S. cerevisiae deletion strains, locus YPR163C, strain tif3, stronger effect = lower value 1.02 | S. cerevisiae deletion strains, locus YPR167C, strain met16, stronger effect = lower value 1.03 | S. cerevisiae deletion strains, strain wtn01, stronger effect = lower value 1.02 | S. cerevisiae strains, strain wild type, stronger effect = lower value 1.01
